Data: PubChem BioAssay
This is one part of the list. Calls of active or inactive are those of the source. Unless noted, no rule for the calls is given here.

Tests used:
[1] = PPC-1 cell viability loss – ATP content luminescence, cytotoxicity control for TRAIL apoptosis potentiator project, confirmation (AID 1447;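 active = reconfirmed compounds whose average cytotoxicity reaches 50% or more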;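 also: 0% = DMSO-treated cells and 100% = wells holding medium but no cells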); conditions: PPC-1 viability, ATPlite luminescence, overnight; at 5 µM; stronger effect = higher value
[2] = target: Sentrin-specific protease 8 (Homo sapiens) (UniProt Q96LD8); assay: human SENP8 peptidase blockers, hit retest – biochemical, luminescence, single concentration, confirmation (AID 488912;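 active = mean inhibition across replicates above about 50%, limit read from the data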); conditions: Recombinant SENP8, Z-RLRGG-aminoluciferin luminescence, 60 min; at 12.5 µM; stronger effect = higher value
[3] = target: Sentrin-specific protease 6 (Homo sapiens) (UniProt Q9GZR1); assay: inhibition of human SENP6 catalytic domain – biochemical, luminescence, single concentration, confirmation (AID 488915;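 active = mean inhibition above about 50% in the one-dose retest, limit read from the data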); conditions: recombinant SENP6, Z-RLRGG-aminoluciferin luminescence; at 12.5 µM; stronger effect = higher value
[4] = target: Sentrin-specific protease 7 (Homo sapiens) (UniProt Q9BQF6); assay: human SENP7 peptidase blockers, hit retest – biochemical, luminescence, single concentration, confirmation (AID 488917;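 active = mean inhibition above about 50% in the one-dose retest, limit read from the data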); conditions: recombinant SENP7, Z-RLRGG-aminoluciferin luminescence, 40 min; at 12.5 µM; stronger effect = higher value
Caspase-3 (Homo sapiens) = Caspase-3 (Homo sapiens) (UniProt P42574); assay: human caspase-3 activity blockade, out-of-family – biochemical, single concentration, selectivity assay for SENP inhibitor project, confirmation (AID 488918;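 active = mean inhibition above about 50%, limit read from the data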;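 also: plate controls were enzyme with DMSO for no effect and wells without caspase-3 for full effect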); conditions: purified caspase-3, Z-DEVD-aminoluciferin luminescence, 60 min; at 12.5 µM; stronger effect = higher value
[5] = Ultra-Glo luciferase signal interference – biochemical, single concentration, SENP8 reaction pre-completed, artefact control for SENP inhibitor project, confirmation (AID 488919;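 active = mean inhibition above about 50% when retested at one dose, limit read from the data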;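 also: plate controls were DMSO wells with completed reaction for no effect and substrate without enzyme for full effect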); conditions: Pre-incubated SENP8/Z-RLRGG-aminoluciferin, luciferase luminescence interference; at 12.5 µM; stronger effect = higher value
[6] = PERK-eIF2a-CHOP pathway stimulators, retested – cell-based, CHO-CHOP luciferase reporter, single concentration, confirmation (AID 463112; in the data active = activation above about 33%;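 also: 0% = DMSO wells and 100% = tunicamycin 10 µg/mL wells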); conditions: CHO-CHOP cells, CHOP-luciferase reporter luminescence; at 10 µM; stronger effect = higher value; percent of tunicamycin response, DMSO as zero
[7] = target: Protein Mdm4 (Homo sapiens) + E3 ubiquitin-protein ligase Mdm2 (Homo sapiens) (UniProt O15151+Q00987); assay: human Mdm2/MdmX binding disruption – cell-based, luminescence, single concentration, set 2, confirmation (AID 504601;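 active = mean inhibition of the luminescence signal across two replicates at or above 26 percent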); conditions: SaOS-2 split-luciferase Mdm2/MdmX complementation, at 8 µM, stronger effect = higher value
[8] = HIF-2a driven luciferase blockers, single dose – luminescence, 786-0 RCC cells, confirmation (AID 651580;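 active = mean inhibition across four replicates of at least 40 percent at the single tested concentration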); conditions: HIF-2a luciferase reporter luminescence, overnight, at 18.8 µM, stronger effect = higher value
[9] = HIF-1a luciferase reporter signal reduction – MiaPaCa-2 cells, single concentration, counter-screen for HIF-2a inhibitor project, confirmation (AID 651589;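 active = mean inhibition of the reporter signal across four replicates at the single tested dose of 50% or more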); conditions: MiaPaCa-2 HIF-1a luciferase reporter, desferoxamine, overnight; at 18.8 µM; stronger effect = higher value
[10] = fluorescence interference of Apaf-1 inhibitor hits, dose response, artefact control for Apaf-1 inhibitor project (AID 588538); conditions: fluorescence interference counterscreen, Apaf-1 assay format
[11] = inhibition of PEG-3 promoter luciferase signal – cell-based, HeLa, luciferase reporter, single concentration, confirmation (AID 602417;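 active = at 20 µM dose, 40% or more inhibition averaged across four replicates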); conditions: HeLa PEG-Prom luciferase reporter, luminescence, overnight; at 20 µM; stronger effect = higher value
PEG-3 [12] = target: PEG-3 (UniProt Q6IN02); assay: inhibition of PEG-3 promoter-driven reporter – cell-based, HeLa, luciferase, CREF/GAPDH counter-screen panel, dose response (AID 624167); conditions: HeLa PEG-Prom luciferase reporter, overnight, CREF/GAPDH counter-screens; run 1, dose range 1, at 100 µM (top of the series)
PEG-3 [13] = target: PEG-3 (UniProt Q6IN02); assay: as above; conditions: HeLa PEG-Prom luciferase reporter, overnight, CREF/GAPDH counter-screens; run 2, dose range 1, at 100 µM (top of the series)
[14] = NF-kB reporter suppression in CF airway cells – cell-based, GFP fluorescence, single concentration, confirmation (AID 602472; in the data active = inhibition above about 40%;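 also: stimulus PAF is a Pseudomonas aeruginosa filtrate and not platelet activating factor; plate controls were DMSO wells with stimulus for no effect and unstimulated DMSO wells for full effect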); conditions: KKLEB CF airway cells, PAF-induced NF-kB-GFP fluorescence, overnight; at 5 µM; stronger effect = higher value
[15] = Brca1-Bard1 BiLC signal decrease – luminescence, single concentration, counter-screen for Mdm2/MdmX interaction inhibitor project, confirmation (AID 504668); conditions: Brca1/Bard1 bimolecular luciferase complementation counterscreen, at 8 µM, stronger effect = higher value
[16] = target: Tumor necrosis factor receptor superfamily member 10B (Homo sapiens) (UniProt O14763); assay: viability loss of caspase-8 NB7 cells with TRAIL – with/without TRAIL, luminescence panel, confirmation (AID 651596; in the data active = activity above about 50%); conditions: NB7 neuroblastoma + caspase-8, TRAIL sensitization, NB7 Caspase-8, with TRAIL, mean of runs, at 10 µM, stronger effect = higher value
[17] = as above; conditions: NB7 neuroblastoma + caspase-8, without TRAIL, NB7 Caspase-8, without TRAIL, mean of runs, at 10 µM
[18] = target: Tumor necrosis factor receptor superfamily member 10B (Homo sapiens) (UniProt O14763); assay: compound enhancement of TRAIL-induced cell killing – NB7 cells plus caspase-8, luminescence, panel, dose response (AID 652002); conditions: NB7 neuroblastoma +caspase-8, TRAIL sensitization, luminescence viability, NB7+Caspase-8, with TRAIL, run 1; at 12.5 µM (top of the series)
[19] = target: Tumor necrosis factor receptor superfamily member 10B (Homo sapiens) (UniProt O14763); assay: as above; conditions: NB7 neuroblastoma +caspase-8, TRAIL sensitization, luminescence viability, NB7+Caspase-8, with TRAIL, run 2; at 12.5 µM (top of the series)
[20] = as above; conditions: NB7 neuroblastoma +caspase-8, no TRAIL, compound-alone cytotoxicity counter-screen, luminescence viability, NB7+Caspase-8, run 1; at 12.5 µM (top of the series)
[21] = as above; conditions: NB7 neuroblastoma +caspase-8, no TRAIL, compound-alone cytotoxicity counter-screen, luminescence viability, NB7+Caspase-8, run 2; at 12.5 µM (top of the series)
Rat fibroblasts (CREF) [22] = assay: inhibition of PEG-3 promoter-driven reporter – cell-based, HeLa, luciferase, CREF/GAPDH counter-screen panel, dose response (AID 624167); conditions: CREF/GAPDH counter-screens; run 1, dose range 1, at 100 µM (top of the series)
Rat fibroblasts (CREF) [23] = assay: as above; conditions: CREF/GAPDH counter-screens; run 2, dose range 1, at 100 µM (top of the series)
[24] = target: Carboxy-terminal domain RNA polymerase II polypeptide A small phosphatase 1 (Homo sapiens) (UniProt Q9GZU7); assay: SCP1 melting temperature change from compounds – biophysical, differential scanning fluorimetry, orthogonal assay for Scp-1 inhibitor project, confirmation (AID 540329;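 active = substances whose mean melting-temperature shift, as a percentage of the reference inhibitor's shift, reaches about 5.3%, limit read from the data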;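 also: 0% = Tm of DMSO wells and 100% = Tm with sodium orthovanadate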); conditions: Recombinant SCP1, Sypro Orange thermal shift Tm; at 40 µM; stronger effect = higher value
Chain of Carboxy-terminal domain RNA polymerase II polypeptide A small phosphatase 1 (Homo sapiens) (Q9GZU7 76-261 limits assumed): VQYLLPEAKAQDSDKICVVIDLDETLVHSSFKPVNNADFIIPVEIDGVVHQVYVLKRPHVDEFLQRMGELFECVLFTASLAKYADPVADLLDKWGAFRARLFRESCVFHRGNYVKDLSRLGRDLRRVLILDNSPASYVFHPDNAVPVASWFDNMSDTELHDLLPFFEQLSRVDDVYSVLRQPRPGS

Chain of PEG-3 (Q6IN02 whole entry, looked up): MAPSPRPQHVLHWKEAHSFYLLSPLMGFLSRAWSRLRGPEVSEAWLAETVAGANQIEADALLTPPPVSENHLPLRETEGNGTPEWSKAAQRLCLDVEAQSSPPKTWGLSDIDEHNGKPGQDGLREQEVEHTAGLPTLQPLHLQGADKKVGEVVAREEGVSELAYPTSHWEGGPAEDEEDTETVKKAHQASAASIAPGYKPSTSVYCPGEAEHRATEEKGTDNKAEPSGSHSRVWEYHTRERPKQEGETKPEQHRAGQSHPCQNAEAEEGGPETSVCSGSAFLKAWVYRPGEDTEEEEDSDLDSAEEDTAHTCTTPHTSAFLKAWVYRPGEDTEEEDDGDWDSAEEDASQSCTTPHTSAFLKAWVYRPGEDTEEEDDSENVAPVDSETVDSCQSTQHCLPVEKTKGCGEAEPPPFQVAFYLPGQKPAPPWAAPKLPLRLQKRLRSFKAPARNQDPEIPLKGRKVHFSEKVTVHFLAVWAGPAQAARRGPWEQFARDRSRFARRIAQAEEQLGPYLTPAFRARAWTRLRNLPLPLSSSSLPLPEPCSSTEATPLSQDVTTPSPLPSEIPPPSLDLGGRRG
Chain of Tumor necrosis factor receptor superfamily member 10B (Homo sapiens) (O14763 whole entry, looked up): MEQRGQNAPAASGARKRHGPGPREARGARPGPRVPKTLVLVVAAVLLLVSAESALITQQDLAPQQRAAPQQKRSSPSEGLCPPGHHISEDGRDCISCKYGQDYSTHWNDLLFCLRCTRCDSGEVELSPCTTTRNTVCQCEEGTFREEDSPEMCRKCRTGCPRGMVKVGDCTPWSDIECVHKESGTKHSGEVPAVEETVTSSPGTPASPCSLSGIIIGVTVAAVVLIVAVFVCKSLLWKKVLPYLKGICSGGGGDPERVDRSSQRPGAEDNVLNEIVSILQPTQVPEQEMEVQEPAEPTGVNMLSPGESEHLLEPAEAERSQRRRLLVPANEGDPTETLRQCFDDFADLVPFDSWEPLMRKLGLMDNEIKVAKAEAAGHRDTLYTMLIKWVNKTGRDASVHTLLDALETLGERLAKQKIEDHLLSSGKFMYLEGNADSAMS
Chain of Protein Mdm4 (Homo sapiens) + E3 ubiquitin-protein ligase Mdm2 (Homo sapiens) (O15151 whole entry, looked up): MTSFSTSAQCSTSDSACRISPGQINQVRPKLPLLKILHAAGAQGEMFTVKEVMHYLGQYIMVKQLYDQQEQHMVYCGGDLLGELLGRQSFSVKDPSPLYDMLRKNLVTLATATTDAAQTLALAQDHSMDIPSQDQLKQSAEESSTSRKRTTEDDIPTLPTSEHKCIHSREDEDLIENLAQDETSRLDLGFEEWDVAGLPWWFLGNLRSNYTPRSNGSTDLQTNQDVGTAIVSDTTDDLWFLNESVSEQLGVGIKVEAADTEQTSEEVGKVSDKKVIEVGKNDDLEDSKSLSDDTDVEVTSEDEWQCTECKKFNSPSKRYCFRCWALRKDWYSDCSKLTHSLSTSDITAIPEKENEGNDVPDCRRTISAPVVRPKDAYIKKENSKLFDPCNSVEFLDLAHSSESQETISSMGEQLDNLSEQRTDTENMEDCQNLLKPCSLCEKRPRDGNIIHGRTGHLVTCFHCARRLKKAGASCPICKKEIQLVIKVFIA
Chain of Protein Mdm4 (Homo sapiens) + E3 ubiquitin-protein ligase Mdm2 (Homo sapiens) (Q00987 whole entry, looked up): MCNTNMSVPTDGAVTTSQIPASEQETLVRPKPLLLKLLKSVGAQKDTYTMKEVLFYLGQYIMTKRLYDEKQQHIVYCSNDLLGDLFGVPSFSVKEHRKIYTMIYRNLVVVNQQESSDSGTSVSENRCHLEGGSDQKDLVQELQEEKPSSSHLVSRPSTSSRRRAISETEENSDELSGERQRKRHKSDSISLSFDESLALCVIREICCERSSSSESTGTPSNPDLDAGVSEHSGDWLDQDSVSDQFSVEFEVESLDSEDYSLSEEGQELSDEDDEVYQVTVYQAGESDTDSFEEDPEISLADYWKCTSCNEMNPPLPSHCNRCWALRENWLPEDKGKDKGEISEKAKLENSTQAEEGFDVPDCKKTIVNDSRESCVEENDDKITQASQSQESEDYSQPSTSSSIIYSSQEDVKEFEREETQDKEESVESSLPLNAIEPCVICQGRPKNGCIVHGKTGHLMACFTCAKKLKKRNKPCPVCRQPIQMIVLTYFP
Chain of Sentrin-specific protease 8 (Homo sapiens) (Q96LD8 whole entry, looked up, the tested form may be a part): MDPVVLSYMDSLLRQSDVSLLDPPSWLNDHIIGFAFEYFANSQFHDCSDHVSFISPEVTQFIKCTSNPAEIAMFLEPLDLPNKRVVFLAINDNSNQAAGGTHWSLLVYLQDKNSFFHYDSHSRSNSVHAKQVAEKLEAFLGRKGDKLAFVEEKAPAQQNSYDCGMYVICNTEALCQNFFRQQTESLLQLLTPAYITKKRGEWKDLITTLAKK
Chain of Sentrin-specific protease 7 (Homo sapiens) (Q9BQF6 706-1050 limits assumed): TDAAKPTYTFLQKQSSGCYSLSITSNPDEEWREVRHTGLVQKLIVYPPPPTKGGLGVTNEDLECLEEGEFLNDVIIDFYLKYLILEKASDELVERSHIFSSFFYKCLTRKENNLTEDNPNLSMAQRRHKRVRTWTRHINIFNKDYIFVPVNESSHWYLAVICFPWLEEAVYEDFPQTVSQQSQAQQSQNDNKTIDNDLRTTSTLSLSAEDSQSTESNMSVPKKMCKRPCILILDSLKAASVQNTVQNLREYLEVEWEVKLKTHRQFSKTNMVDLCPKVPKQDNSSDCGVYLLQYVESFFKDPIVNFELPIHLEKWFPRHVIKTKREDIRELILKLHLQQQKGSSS
Chain of Sentrin-specific protease 6 (Homo sapiens) (Q9GZR1 628-1112 limits assumed): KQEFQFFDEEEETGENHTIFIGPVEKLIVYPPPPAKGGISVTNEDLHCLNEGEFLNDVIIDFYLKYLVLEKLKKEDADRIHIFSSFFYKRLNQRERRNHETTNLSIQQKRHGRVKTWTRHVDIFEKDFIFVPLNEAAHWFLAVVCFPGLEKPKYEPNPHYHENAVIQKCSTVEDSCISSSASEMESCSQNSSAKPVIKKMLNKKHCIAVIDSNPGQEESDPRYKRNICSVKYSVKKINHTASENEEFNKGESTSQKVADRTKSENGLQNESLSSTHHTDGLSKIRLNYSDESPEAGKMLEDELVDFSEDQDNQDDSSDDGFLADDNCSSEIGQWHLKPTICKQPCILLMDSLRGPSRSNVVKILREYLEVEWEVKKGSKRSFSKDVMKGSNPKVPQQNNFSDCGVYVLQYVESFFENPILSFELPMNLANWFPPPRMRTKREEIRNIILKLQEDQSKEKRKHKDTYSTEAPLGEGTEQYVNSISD
Chain of Caspase-3 (Homo sapiens) (P42574 28-227 limits assumed): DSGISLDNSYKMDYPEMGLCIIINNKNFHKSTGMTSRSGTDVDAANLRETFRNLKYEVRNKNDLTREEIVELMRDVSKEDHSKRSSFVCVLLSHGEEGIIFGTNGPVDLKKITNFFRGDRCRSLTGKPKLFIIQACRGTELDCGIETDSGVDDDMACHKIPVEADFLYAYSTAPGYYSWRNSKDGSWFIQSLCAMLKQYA

## COc1cccc(-c2nc3ccc(N4CCN(C)CC4)cc3[nH]2)c1
[1]
  cytotoxicity: 82.3% (active)
[2]
  inhibition: 74.8% (active)
[3]
  inhibition: 67.2% (active)
[4]
  inhibition: 88.2% (active)
Caspase-3 (Homo sapiens)
  inhibition: 87% (active)
[5]
  inhibition: 25.4% (inactive)

## CCc1nc2ccccc2c(=O)n1-c1cccc(OC)c1
[1]
  cytotoxicity: -11.4% (inactive)

## O=C1NC(=O)N(CCc2ccc(F)cc2)C(=O)/C1=C/C=C/c1ccccc1
[6]
  activation: 90.1% (active)

## C/C(=N/O)c1ccc2ccc3ccccc3c2c1
[2]
  inhibition: 64.6% (active)
[3]
  inhibition: 61.5% (active)
[4]
  inhibition: 79.5% (active)
Caspase-3 (Homo sapiens)
  inhibition: 19.2% (inactive)
[5]
  inhibition: 30.7% (inactive)

## CCCCCCCCCCCCn1ccc(=N)cc1
[7]
  inhibition: 103% (active)
[8]
  inhibition: 64% (active)
[9]
  inhibition: 106% (active)

## Cc1cc2ccccn2c1C(C[N+](=O)[O-])c1c(F)cccc1Cl (stereo not drawn)
[7]
  inhibition: 33% (active)

## CCCCCn1c(=O)c(C(=O)Nc2c(C)n(C)n(-c3ccccc3)c2=O)c(O)c2ccccc21
[10]
  IC50: > 100 µM (inactive)

## CC(Cc1ccccc1)NCCC(c1ccccc1)c1ccccc1 (stereo not drawn)
[11]
  inhibition: 87.6% (active)
PEG-3 [12]
  inhibition: 98%
PEG-3 [13]
  inhibition: 98.9%

## O=Cc1cn(Cc2ccc(Br)cc2)c2ccccc12
PEG-3 [12]
  inhibition: 41.6%
PEG-3 [13]
  inhibition: 72.9%

## O=C1NC(=O)N(Cc2ccccc2)C(=O)/C1=C\C=C\c1ccco1
PEG-3 [12]
  inhibition: 94.5%
PEG-3 [13]
  inhibition: 98.5%

## Cc1ccc(-c2cc(-c3ccc(C)cc3)[n+](-c3ccccc3)c(-c3ccc(C)cc3)c2)cc1
PEG-3 [12]
  inhibition: 101%
PEG-3 [13]
  inhibition: 102%

## COc1ccc(-n2nnnc2C(c2cccc3ccccc23)N2CCC(n3c(=O)[nH]c4ccccc43)CC2)cc1 (stereo not drawn)
[14]
  inhibition: 14.7% (inactive)

## Brc1ccc(-[n+]2c(-c3ccccc3)cc(-c3ccccc3)cc2-c2ccccc2)cc1
[15]
  inhibition: 24.1% (active)
[16]
  activity: 73%
[17]
  activity: 63%

## COc1cc2c3cc1Oc1c(OC)c(OC)cc4c1[C@H](Cc1ccc(cc1)Oc1cc(ccc1O)C[C@H]3N(C)CC2)N(C)CC4
[15]
  inhibition: 29.8% (active)

## CCOC(=O)c1cccc(-[n+]2c(-c3ccccc3)cc(-c3ccccc3)cc2-c2ccccc2)c1
[15]
  inhibition: 33.2% (active)
[16]
  activity: 49.7%
[17]
  activity: 44%
[18]
  activity, % sensitization: 6.7%
[19]
  activity, % sensitization: 9.91%
[20]
  activity, % sensitization: 9.79%
[21]
  activity, % sensitization: 5.11%

## O=C(CSC1c2ccccc2-c2ccccc21)N/N=C/c1ccccc1O
[15]
  inhibition: 27.7% (active)
PEG-3 [12]
  inhibition: 79.8%
PEG-3 [13]
  inhibition: 66.1%
Rat fibroblasts (CREF) [22]
  inhibition: 64.9%
Rat fibroblasts (CREF) [23]
  inhibition: 74.1%

## Brc1ccc2c(c1)C(OC1CN3CCC1CC3)c1ccccc1CS2 (stereo not drawn)
[15]
  inhibition: 33.8% (active)

## NC(N)=N/N=C/c1ccc(N(c2ccccc2)c2ccccc2)cc1
[15]
  inhibition: 29.9% (active)
[16]
  activity: 75.5%
[17]
  activity: 97.2%

## CC1=CC(O)C(O)C2(C)C1CC1OC(=O)C(O)C3C(C)C(O)C4(O)OCC13C42 (stereo not drawn)
PEG-3 [12]
  inhibition: 95.8%
PEG-3 [13]
  inhibition: 93.3%

## O=C1NC(=S)NC(=O)C1=Cc1cccn1-c1ccc(O)cc1
PEG-3 [12]
  inhibition: 100%
PEG-3 [13]
  inhibition: 101%

## C[C@]12CC[C@H](O)C[C@H]1CC[C@@H]1[C@@H]2C[C@@H](O)[C@]2(C)[C@@H](C3=CC(=O)OC3)CC[C@]12O
[15]
  inhibition: 34% (active)
[16]
  activity: 86.5%
[17]
  activity: 85.4%

## O=[N+]([O-])c1cc(F)c(N2CCCCCC2)cc1N1CCNCC1
PEG-3 [12]
  inhibition: 99.4%
PEG-3 [13]
  inhibition: 101%

## CC(C)(C)n1nnnc1C(CCc1ccccc1)N1CCC(n2c(=O)[nH]c3ccccc32)CC1 (stereo not drawn)
PEG-3 [12]
  inhibition: 86.4%
PEG-3 [13]
  inhibition: 92.6%

## CC(=CCOc1ccc2ccc(=O)oc2c1)C1=CC(=O)C(C)(C)O1
[14]
  inhibition: -46% (inactive)
[8]
  inhibition: 44.2% (active)
[9]
  inhibition: 90.3% (active)

## O=C(O)CCn1cc(C=C2C(=O)NC(=S)NC2=O)c(-c2cccc(Br)c2)n1
[24]
  thermal shift relative to vanadate control: -19.9% (inactive)

## O=C1NC(=O)N(Cc2ccc(F)cc2)C(=O)/C1=C\C=C\c1ccco1
PEG-3 [12]
  inhibition: 98.2%
PEG-3 [13]
  inhibition: 99.4%

## O=C1NC(=O)N(Cc2ccco2)C(=O)/C1=C/C=C/c1ccco1
PEG-3 [12]
  inhibition: 102%
PEG-3 [13]
  inhibition: 102%

## c1ccc(-c2cc(-c3ccccc3)[n+](-c3ccccc3)c(-c3ccccc3)c2)cc1
PEG-3 [12]
  inhibition: 98.2%
PEG-3 [13]
  inhibition: 99.1%

## COc1ccccc1N=C1SCCCN1C
[24]
  thermal shift relative to vanadate control: -0.51% (inactive)

## Cc1ccc(S(=O)(=O)c2nc(-c3ccccc3Cl)oc2N(C)C2CCN(C)CC2)cc1
PEG-3 [12]
  inhibition: 99.3%
PEG-3 [13]
  inhibition: 101%

## COc1ccc(C(c2nnnn2-c2c(C)cccc2C)N2CCC(n3c(=O)[nH]c4ccccc43)CC2)cc1 (stereo not drawn)
PEG-3 [12]
  inhibition: 63.7%
PEG-3 [13]
  inhibition: 63.1%

## O=c1[nH]c(=O)n(CCc2ccc(F)cc2)c(O)c1/C=N/N1CCCCC1
[24]
  thermal shift relative to vanadate control: -3.71% (inactive)

## COc1cc2c3c(c1OC)Oc1ccc(cc1)C[C@H]1c4c(cc(OC)c(OC)c4Oc4ccc(cc4)C[C@@H]3N(C)CC2)CCN1C
[15]
  inhibition: 35.2% (active)

## COc1ccc(-n2nnnc2C(C2CC2)N2CCC(n3c(=O)[nH]c4ccccc43)CC2)cc1 (stereo not drawn)
PEG-3 [12]
  inhibition: 93.8%
PEG-3 [13]
  inhibition: 95.7%
